Measurements as given in PubChem BioAssay AID1851 (National Center for Advancing Translational Sciences (NCATS), 2009).
Screen size: about 16,000 compounds; about 5,800 (36%) were called active. Not shown: some 23% with an inconclusive outcome. The list shows a part of the results. A number with no mark means an inactive call. Calls come from the whole dose curve; as a rule, active = well fitted curve in the direction sought with a large enough effect; inconclusive = small, poorly fitted or top-dose-only effect, or effect the other way; inactive = no such curve, though single readings can be large or run the other way.

molecular target: Cytochrome P450 2C19 (Homo sapiens) (UniProt P33261); test: Cytochrome panel assay with activity outcomes; conditions: recombinant CYP, pro-luciferin dealkylation, luminescence, p450-cyp2c19; series mostly up to 57.1 µM; activity, negative = inhibition: at the top concentration
Sequence (P33261 whole entry, looked up): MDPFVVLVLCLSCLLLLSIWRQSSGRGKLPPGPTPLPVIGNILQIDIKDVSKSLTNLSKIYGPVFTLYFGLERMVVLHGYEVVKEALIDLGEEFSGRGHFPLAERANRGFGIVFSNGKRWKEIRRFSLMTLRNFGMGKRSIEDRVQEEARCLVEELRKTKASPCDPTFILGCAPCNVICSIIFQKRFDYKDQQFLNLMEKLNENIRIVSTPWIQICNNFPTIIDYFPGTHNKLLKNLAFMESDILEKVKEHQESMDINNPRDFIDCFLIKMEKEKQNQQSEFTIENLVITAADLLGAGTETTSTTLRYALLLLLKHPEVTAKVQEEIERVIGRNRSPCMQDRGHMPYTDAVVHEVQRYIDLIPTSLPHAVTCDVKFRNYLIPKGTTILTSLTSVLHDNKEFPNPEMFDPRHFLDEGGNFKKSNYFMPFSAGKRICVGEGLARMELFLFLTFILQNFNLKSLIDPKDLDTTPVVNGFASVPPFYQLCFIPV
% is set by controls: 0 for no effect and ±100 for the full control effect.

Structure (SMILES) | activity, negative = inhibition | AC50
CN(C)CS/C(N)=N/[C@H](O)C(Cl)(Cl)Cl | -3.05% [at 11.4 µM] | 
Oc1ccc(CCNCc2cc3c(cc2Br)OCO3)cc1 |  | 5.01 µM (active)
CCCCC/C=C\C/C=C\C/C=C\C/C=C\CCCC(=O)NCC(=O)O | -19% | 
CC(=O)Nc1ccccc1C(=O)OCc1ccc(C(=O)c2ccccc2)cc1 |  | 3.55 µM (active)
C=C[C@]12CN(C)[C@H]3C1[C@@]1(C(=O)Nc4ccccc41)[C@H]1C[C@H]2[C@H]3CO1 | 12.4% [at 25.6 µM] | 
c1ccc(N2CCC3(CCNCC3)CC2)cc1 |  | inactive
CC1=C2C(=O)[C@@H]3[C@@H](CC=C4C[C@@H](O)CC[C@@]43C)[C@H]2CC[C@@]12O[C@H]1C[C@H](C)CN[C@H]1[C@@H]2C | 15.9% [at 11.4 µM] | 
O=C(CN1CCCCC1)Nc1ccc(Br)cc1C(=O)c1ccccc1Cl |  | 7.94 µM (active)
CCNC(=O)[C@@H]1O[C@@H](n2cnc3c(N)ncnc32)[C@H](O)[C@H]1O | -29.8% | 
CCCCn1c(N)c(C(=O)NCc2cccs2)c2nc3ccccc3nc21 |  | 3.98 µM (active)
Clc1ccccc1-c1cncnc1NCCc1cnc[nH]1 |  | 0.0126 µM (active)
CN1CCC2(CC1)CCN(C(=O)Oc1ccccc1)CC2 | -2.06% | 
COc1cc2ccccc2c2cc([N+](=O)[O-])oc12 | -34.1% [at 11.4 µM] | 
C[C@@]12CC[C@@H]3[C@H](CCC4=CC(=O)CC[C@]43C)[C@@H]1CC[C@@H]2C(=O)COS(=O)(=O)c1ccc(Br)cc1 | -21.8% [at 11.4 µM] | 
CS(=O)(=O)Nc1ccc(Cc2noc(-c3ccc4[nH]cc(CCN)c4c3)n2)cc1 |  | 15.8 µM (active)
CC(C)C[C@H](NP(=O)(O)O[C@@H]1O[C@@H](C)[C@@H](O)[C@@H](O)[C@H]1O)C(=O)N[C@@H](Cc1c[nH]c2ccccc12)C(=O)O | 34.5% | 
NCCc1ccc(S(=O)(=O)O)cc1[N+](=O)[O-] | -6.86% [at 11.4 µM] | 
Cc1o[nH]c(=O)c1C[C@@H](N)C(=O)O | -36.4% | 
CC(NCc1ccc(Cl)cc1)C(O)c1ccccc1 (stereo not drawn) |  | 0.355 µM (active)
NC[C@@H](O)CSP(=O)(O)O | 8.63% [at 11.4 µM] | 
CCCc1cc2c(n1Cc1cccc(Cl)c1)C(C)C1CN(C(=O)c3ccccc3)C(C)(C(=O)OC)C21 (stereo not drawn) |  | 15.8 µM (active)

Structure (SMILES) | activity, negative = inhibition | AC50
CC(C)c1ccc(C(O)(C(=O)O)c2ccc(C(C)C)cc2)cc1 | 21.5% [at 11.4 µM] | 
COc1ccc(Cn2c(N)c(C(=O)NCc3ccco3)c3nc4ccccc4nc32)cc1 |  | 2.51 µM (active)
S=P(C1CCCCC1)(C1CCCCC1)[C@H](c1cccnc1)N1CCCC1 |  | 1.26 µM (active)
CCOC(=O)[C@@H]1[C@@H]2c3ccccc3-c3ccccc3[C@H]2C[C@H]1O |  | 2 µM (active)
C=CCN1C[C@H](C)N([C@H](c2ccc(C(=O)N(CC)CC)cc2)c2cccc(O)c2)C[C@H]1C | -25% | 
CNCCc1cnc[nH]1 | -29.9% | 
C[C@H](Br)C(=O)N[C@H](CO)C(=O)O | 4.64% [at 11.4 µM] | 
CCSCC[C@H](N)C(=O)O | -18% [at 11.4 µM] | 
O=C(O)CP(=O)(O)c1ccc(Cl)cc1 | -4.15% | 
O=S(=O)(O)/C(=C\c1ccccc1)c1ccccc1 (tested in a mixture with another compound) | -40.3% [at 11.4 µM] | 
C[C@@H]1CC[C@@H]2N(C1)C[C@H]1[C@@](O)([C@H](O)C[C@]3(O)[C@H]4CC[C@H]5[C@]6(O)O[C@]4(C[C@]13O)[C@@]5(C)CC[C@@H]6O)[C@@]2(C)O | 1.59% [at 11.4 µM] | 
NC(=O)COc1c(F)cc(SCCNS(=O)(=O)c2ccccc2)cc1F | -23.1% | 
C[As+](C)(c1ccc(Br)c([N+](=O)[O-])c1)c1ccc(Br)c([N+](=O)[O-])c1.O=[N+]([O-])O | 27.9% [at 11.4 µM] | 
CCOc1ccc(C2C(C#N)=C(N)Oc3c2c(=O)oc2ccccc32)cc1 (stereo not drawn) |  | 5.62 µM (active)
CCCC(=O)Nc1ccc(N2CCN(CC)CC2)c(Cl)c1 | -15.6% | 
CNC[C@H](O)c1ccc(OC(=O)C(C)(C)C)c(OC(=O)C(C)(C)C)c1 | 40.4% [at 25.6 µM] | 
N[C@@H](CSC1c2ccccc2-c2ccccc21)C(=O)O | -32.5% [at 11.4 µM] | 
O=C(O)CC[N+](=O)[O-] | 37.9% | 
COC(=O)N1CCC2(CCCN(C)C2)CC1 | -41.1% | 
CN(C)CCCc1c[nH]c2ccccc12 | -13.7% [at 11.4 µM] | 
CC1(C)N=C(N)N=C(N)N1c1cccc(C(=O)Nc2ccc(S(=O)(=O)F)cc2)c1 | 25.1% [at 11.4 µM] | 

Structure (SMILES) | activity, negative = inhibition | AC50
COc1cc(-c2ccc(=O)[nH]n2)ccc1OC(F)F |  | 15.8 µM (active)
COc1ccc2c(c1)C13CCCC[C@@H]1C(C2)N(C)CC3 (stereo partly drawn) | 21.6% [at 25.6 µM] | 
CCOC(=O)C1Cc2c([nH]c3ccccc23)CN1 (stereo not drawn) |  | 1.58 µM (active)
C[C@@]12CC[C@@H]3[C@H](CCC4=CC(=O)CC[C@]43C)[C@@H]1CC[C@@H]2C(=O)Cn1cnc2c(=S)nc[nH]c21 | -3.21% [at 11.4 µM] | 
NC1=Nc2ccccc2Oc2ccccc21 | -23.9% | 
COc1ccn(C)c(=O)c1C#N | 41% [at 25.6 µM] | 
Cc1cc(NC(=O)CCC(=O)N2CCC3(CC2)OCCO3)no1 | 17.5% | 
Cc1ncc([N+](=O)[O-])n1CCN=[N+]=[N-] | 21.1% [at 11.4 µM] | 
CC(C)(C)NC[C@H](O)c1ccccc1Cl | -21.7% | 
CC(=O)c1c(O)c(C)c(O)c(Cc2c(O)c3c(c(C(=O)/C=C\c4ccccc4)c2O)OC(C)(C)C=C3)c1O | 3.98% | 
N#Cc1ccc(CN2CCC3(CC2)CCN(C(=O)Oc2ccccc2)CC3)cc1 | -13% | 
Cc1nnc2ccc(-c3cccc(C(F)(F)F)c3)nn12 |  | inactive
COc1ccccc1CN1CC[C@@]2(CCCN(C(=O)Oc3ccccc3)C2)C1 | -33.4% | 
N=C(N)n1cc(/C=N\N=C(N)N)cn1 | 16.3% [at 11.4 µM] | 
CC1=NN(c2ccc(S(=O)(=O)O)cc2C)C(=[OH+])[C@H]1N=Nc1cc(S(=O)(=O)O)ccc1C(=O)O.O.[Cr] | 33.2% [at 11.4 µM] | 
C[C@@]12CC[C@H]3[C@@H](CC=C4C[C@H](OS(=O)(=O)O)CC[C@]43C)[C@H]1CCC2=O | -11.8% | 
O=C1C=C2C=C[C@H]3C[C@@]2(O1)[C@H]1CCCCN31 | -17.9% [at 25.6 µM] | 
C[C@H]1CC[C@@]2(NC1)O[C@@H]1C[C@@H]3[C@@H]4CC=C5C[C@@H](O)CC[C@]5(C)[C@@H]4CC[C@]3(C)[C@H]1[C@@H]2C | 15.9% [at 11.4 µM] | 
CC(C)CN1CCC2(CC1)CCN(C(=O)Oc1ccccc1)CC2 | -17.2% | 
CC(C)(O)/C=C\C(=O)[C@](C)(O)[C@H]1[C@H](O)C[C@]2(C)[C@@H]3CC=C4[C@@H](C=C(O)C(=O)C4(C)C)[C@]3(C)C(=O)C[C@@]12C | -7.19% [at 11.4 µM] | 
CC(=O)NCCc1c[nH]c2ccccc12 |  | 10 µM (active)

Structure (SMILES) | activity, negative = inhibition | AC50
c1cnc(N2CC[C@@]3(CCCNC3)C2)nc1 | -7.58% | 
N[C@H](CCC(=O)N[C@H](CSN=O)C(=O)NCC(=O)O)C(=O)O |  | 1.58 µM (active)
Cc1nc2sccc2c(=O)n1-c1ccccc1Cl |  | 2.82 µM (active)
CC(C)CCn1c(N)c(C(=O)NCc2cccs2)c2nc3ccccc3nc21 |  | 2.51 µM (active)
O=c1[nH]c(=O)n([C@H]2C[C@H](O)[C@H](CO)O2)cc1/C=C\Br | 19.9% | 
CS(=O)(=O)O[C@H]1CN2CCC1CC2 | 20.2% [at 11.4 µM] | 
COc1ccc(OCC(=O)Nc2ccc(Cl)cc2C(=O)c2ccccc2)cc1 |  | 1 µM (active)
CC(=O)OC1=CC2=CC[C@H]3[C@H]4CCC(=O)[C@@]4(C)CC(=O)[C@]3(S)[C@]2(C)CC1 | -14.8% [at 11.4 µM] | 
CC(C)CN1CC2(CCN(C(=O)c3ccncc3)CC2)C1 | -41.7% | 
O=C(Oc1ccccc1)N1CCC2(CCN(Cc3ccccc3)CC2)CC1 | -9.29% | 
CCN1C[C@@]2(COC)CC[C@H](O)[C@@]34[C@@H]2C[C@@H]([C@@H]13)[C@]1(O)C[C@@H](OC)C2C[C@H]4[C@H]1[C@H]2OC(C)=O | -2.58% [at 25.6 µM] | 
OC1(c2ccc(Cl)cc2)CCN(Cc2c[nH]c3ccccc23)CC1 | 26.2% | 
NC[C@H](O)c1cc(O)c(O)cc1F | 15.1% | 
CC(C)N[C@@H](C)Cc1ccc(I)cc1 | 14.9% | 
CN1C(=O)COc2c(C(=O)N[C@@H]3CN4CCC3CC4)cc(Cl)cc21 | -29.5% | 
C[C@@H]1O[C@@H](O[C@H]2C[C@@H](O)[C@]3(CO)[C@@H]4[C@@H](O)C[C@]5(C)[C@H](C6=CC(=O)OC6)CC[C@@]5(O)[C@H]4CC[C@@]3(O)C2)[C@H](O)[C@H](O)[C@@H]1O | -5.19% | 
Nc1nnnn1CCO | 28.1% [at 11.4 µM] | 
C[C@H](c1ccccc1)N1CCN([C@@H](C)c2ccccc2)CC1 | -29.5% [at 11.4 µM] | 
CN1CCN(C(=O)O[C@@H]2c3nccnc3C(=O)N2c2ccc(Cl)cn2)CC1 |  | 15.8 µM (active)
CC(C)CCC1(CCN)C(=O)NC(=O)NC1=O | 5.97% [at 11.4 µM] | 
